Our source for the growth values is PubChem BioAssay (NCI).

About 83,000 compounds went through this panel and 20% of them were active in at least one assay; those are over-represented in the sample as a whole.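 Each cell line was grown in a 96-well plate and treated with one concentration of compound for 48 hours. Values below 10 were considered active.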 The source made the active and inactive calls.

The assay relates to OVCAR-8 ovarian. The assay can be described thus: NCI-60 one-dose screen, 48 h (100 = growth as untreated, 0 = no growth, -100 = all killed). Conditions: 10 µM unless noted.
With `O=C(Nc1nc2ccc(C(=O)N3CCN(/C=C/c4ccccc4)CC3)cc2s1)c1ccc(NCCc2ccccc2)c([N+](=O)[O-])c1`, the growth is 68.4% (inactive).
Regarding `COC12C=C/C(=C(/C(=O)OCc3ccncc3)C(=O)CCCCCCCCC3(OC)C=C/C(=C(/C(=O)OCc4ccncc4)C(=O)CCCCCCCC1)O3)O2`, the growth was 14.7% (inactive).
Then `Cc1ccc2c(n1)C(=O)C(Br)=C(C1CCCC1)C2=O`, with 96% (inactive).
With `C#COc1cccc(Nc2c(C#N)cnc3ncc(NC(=O)CCl)cc23)c1` the figure was 32.2% [6.25 µM] (inactive); with `COc1cc(-c2csc(NC(=O)c3ccc(N4CCOCC4)c(C(F)(F)F)c3)n2)cc(OC)c1OC`, 2.22% (active).
With `CC/C=C\C[C@H](O)C/C=C1/C(=O)C=C[C@@H]1C/C=C\CCCC(=O)N(C)C` the figure was 2.8% (active).
As to `Oc1c(I)cc(I)cc1CNCCN(Cc1ccccn1)Cc1ccccn1`, the growth is -19.7% (active).
As for `CC1=C([Se]CC(OC(=O)CC[Se]c2ccccc2)C(=O)NC(C)(C)C)C(=O)c2ccccc2C1=O` (stereo unspecified), the growth is -82% (active).
Then `Cc1cn(-c2cc(NC(=O)c3cncc(C#Cc4cnc(N)c5ncccc45)c3)cc(C(F)(F)F)c2)cn1`, with 64.5% (inactive).
With `CC(C)c1ccc(-n2c(=S)[nH]c3sc4cc(O)ccc4c3c2=O)cc1`, the growth is 102% (inactive).
With `COc1ccccc1CNc1c2ccccc2nc2ccccc12` the figure was 31.9% (inactive).
With `COC(=O)c1nc(-c2ccccc2)oc1S(=O)(=O)Cc1ccccc1`, the growth is 90.1% (inactive).
As to `O=C1/C(=C/c2ccccc2Br)COc2ccc(O)cc21`, the growth is 55.5% (inactive).
With `C/C(Cc1ccc(Cl)cc1)=C(\c1ccc(O)cc1)c1ccc(Cl)cc1` the figure was 104% (inactive); with `COC12C=C/C(=C(/C(=O)OCc3ccncn3)C(=O)CCCCCCCCC3(OC)C=C/C(=C(/C(=O)OCc4ccncn4)C(=O)CCCCCCCC1)O3)O2`, 17.2% (inactive); with `CCc1ccccc1-n1c(-c2ccc(OC)cc2)cc(-c2ccc(OC)cc2)c(C#N)c1=O`, 41.7% (inactive).
Then `COCCn1cc(-c2csc(-c3cn(C)c4ccc(Br)cc34)n2)c2cccnc21`, with 56.3% (inactive); and `C=CCc1c(O)c(C(=O)/C=C/c2ccccc2)c(OC)c2ccoc12`, with 29.6% (inactive); and `COc1cc(-c2nc3sccn3c2-c2ccnc(NCCNS(=O)(=O)c3ccccc3)n2)ccc1F`, with 46.1% (inactive).
With `O=c1c2cnn(-c3ccccc3)c2n2c(CN3CCOCC3)nnc2n1-c1ccccc1` the figure was 100% (inactive); with `O=C1C(Cl)=C(Nc2ccc(S(=O)(=O)N3CCOCC3)cc2)C(=O)c2ccccc21`, 70% (inactive).
With `O=C(COc1ccc(-c2nc3cc(Cl)c(Cl)cc3[nH]2)cc1)N=Nc1c(O)[nH]c2ccc(Cl)cc12`, the growth is 37% (inactive).
Then `CC1CCc2c(C(=O)Nc3ncc(Cc4cccc([N+](=O)[O-])c4)s3)csc2C1` (stereo unspecified), with 26.4% (inactive); and `CC(C)(Sc1cc(C(C)(C)C)c(O)c(C(C)(C)C)c1)Sc1cc(C(C)(C)C)c(OC(=O)CCCC(=O)O)c(C(C)(C)C)c1`, with 56.7% (inactive); and `CCSc1oc(-c2ccccc2)nc1[P+](c1ccccc1)(c1ccccc1)c1ccccc1`, with 7.86% (active).
As to `C#CCOC(=O)/C=C/c1cn(-c2ccccc2)nc1-c1ccc(OC)cc1`, the growth is 78.5% (inactive).
As to `Cc1ccc(CNc2ccc3nc(CCC4CCCCC4)[nH]c3c2)cc1`, the growth is 56.4% (inactive).
In the case of `CCn1c(SCC(=O)N/N=C(\C)c2ccc(Cl)cc2)nc2c1c(=O)n(C)c(=O)n2C`, the growth was 99.9% (inactive).
With `COc1ccc(\C=N/N=C(N)/C(N)=N\N=C/c2ccc(OC)cc2)cc1` the figure was 117% (inactive).
With `c1cc2c(ccc3[nH]c(-c4ccc5[nH]ncc5c4)c4c(c32)CCCC4)n1` the figure was 64.4% (inactive); with `Cc1ccc2c(Cn3cc(CSc4nc5ccccc5o4)nn3)cc(=O)oc2c1`, 97.4% (inactive).
Consider `C=C(C)[C@@H]1CCC[C@]2(COS(=O)(=O)c3ccc(C)cc3)CC[C@]3(C)[C@@H](CC[C@@H]4[C@@]5(C)CCCNC(C)(C)[C@@H]5CC[C@]43C)[C@@H]12`, for which the growth was -77.6% (active).
Then `COC(=O)c1c(C)c2n(c1C)C(=O)C(c1ccccc1)=C2`, with 79.2% (inactive).
With `COc1cc2cc(NCc3cccc(Cl)c3)nc(C)c2cc1OC` the figure was 45.3% (inactive).
With `CCN(CC)Cc1cc(C=C2C(=O)NC(=S)NC2=O)cc(OC)c1O` the figure was 113% (inactive).
On to `Cc1cc(=O)oc2cc(OCc3nn4c(Nc5nc6ccccc6s5)c(-c5ccccc5)nc4s3)ccc12`, for which the growth is 80.4% (inactive).
